Assay outcomes: PubChem BioAssay, National Center for Advancing Translational Sciences (NCATS)
A selection: hits, their analogues and other compounds. The true share with any hit is near 2.5%.
Cruzain inh Det: cruzain (T. cruzi) inhibition with detergent. hit rate 0.43% among 200,000. purified cruzain, Z-FR-AMC fluorescence, 0.01% Triton. Potency, µM, most hits filed as inhibitors. P25779; also: nearly all actives have a fitted effect of over 40% in size
Target sequence (P25779 123-467 limits assumed): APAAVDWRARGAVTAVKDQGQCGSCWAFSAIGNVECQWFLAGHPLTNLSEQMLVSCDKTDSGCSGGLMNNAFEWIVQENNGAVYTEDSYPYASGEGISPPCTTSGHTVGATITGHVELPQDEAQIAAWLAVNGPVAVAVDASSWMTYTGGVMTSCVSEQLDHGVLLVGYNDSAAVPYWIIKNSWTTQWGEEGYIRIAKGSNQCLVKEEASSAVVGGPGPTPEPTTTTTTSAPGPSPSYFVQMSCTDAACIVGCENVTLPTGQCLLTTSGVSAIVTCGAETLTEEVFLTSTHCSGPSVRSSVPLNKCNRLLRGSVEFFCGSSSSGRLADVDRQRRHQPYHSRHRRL
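Z-FR-AMC hydrolysis (2 uM substrate) by cruzain (1.5 nM) monitored kinetically at ex 360/em 450 nm after 15 min room-temperature compound exposure; 0.01% Triton X-100, pH 5.5, 5 mM DTT.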
Cruzain noTriton: inhibitors of Trypanosoma cruzi cruzain without detergent. Potency, µM, hits mostly inhibitors. hit rate 2.3% among 200,000. purified cruzain, Z-FR-AMC fluorescence, no detergent. AID 1476. P25779; also: nearly all actives have a fitted effect of over 40% in size
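Detergent-free condition (0.00005% Triton X-100) in acetate buffer pH 5.5 with DTT. 1.5 nM enzyme and compound were pre-mixed 15 min, then 2 uM Z-FR-AMC substrate added; reaction progress from fluorescence change between first and third reads (60 s).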
Of the large screens only hits and unclear results are named; the others gave an inactive call. Calls follow the shape of the dose curve; as a rule, active = well fitted curve in the direction sought with a large enough effect; inconclusive = small, poorly fitted or top-dose-only effect, or another doubt; inactive = no such curve, though single readings can be large; an effect the other way counts as inactive or inconclusive.

C=CCn1c(C)cc(-c2csc(N)n2)c1C	Cruzain noTriton inconclusive
CC(=O)c1cccc(NC(=O)COC(=O)[C@@H](NC(=O)OCc2ccccc2)C(C)C)c1	Cruzain inh Det 16µM, Cruzain noTriton 25µM
Cc1ccc(C(=O)NCc2ccc3c(c2)OCO3)cc1S(=O)(=O)N1CCOCC1	none
O=C(CCC1CCCC1)N1CCc2c([nH]c3ccccc23)C1c1ccc(Cl)cc1 (configuration not stated)	Cruzain noTriton 7.9µM
COc1cccc(/C=N/NC(=O)CC2C(=O)NN=C2C)c1OC (configuration not stated)	none
COc1ccc(C(=O)N/N=C/c2ccc(OC)c(CN3CCCc4ccccc43)c2)cc1	Cruzain noTriton 15.8µM
N#Cc1c2c(c(-c3ccco3)[nH]c1=O)CCCC2	none
CCOc1ccccc1N1CSC2=C(C#N)C(c3c(OC)ccc4ccccc34)CC(=O)N2C1 (configuration not stated)	Cruzain noTriton 15.8µM
CCOc1ccc(CNC(=O)Cn2c(=O)c3cccn3c3ccc(F)cc32)cc1	none
CCc1ccc(NC(=O)CSc2nc3nc(C)cc(C)n3n2)cc1	none
O=C(NC1c2ccccc2-c2ccccc21)c1ccco1	none
COc1ccccc1/C=C(/CC(=O)NCc1ccc2c(c1)OCO2)c1nc2ccccc2s1	Cruzain noTriton 15.8µM
Cc1cccc(-n2ncc3c(Nc4ccc(Oc5ccc(Cl)cc5)cc4)ncnc32)c1	Cruzain noTriton 25µM
Cc1ccc(-c2c(C)n3c4c(=O)n(C)c(=O)n(C)c4nc3n2CCCO)cc1	Cruzain noTriton inconclusive
Cc1ccc(Cn2ccnc2SCC(=O)NCc2ccc(F)cc2)cc1	none
CC=O	none
CN(C)c1nc(SCC#N)nc(N2CCOCC2)n1	none
COC(=O)N[C@H](C[N+](=O)[O-])c1cccc(C)c1	none
COc1cc(CNc2cccc(F)c2)cc(Br)c1O	Cruzain noTriton 25µM
CC(C)Oc1ccc(CNC(=O)CCCn2c(=O)c3cccn3c3cccnc32)cc1	Cruzain noTriton inconclusive
COc1ccc(N(C)S(=O)(=O)c2cccc(C(=O)OCC(=O)Nc3sc4c(c3C#N)CCCCC4)c2)cc1	Cruzain noTriton 12.6µM
O=C(CCc1ccccc1)c1ccc2c(c1)OCCCO2	Cruzain noTriton inconclusive
O=C1N/C(=N\N=C\c2cccnc2)SC1Cc1ccc(SC(F)F)cc1 (configuration not stated)	none
COc1ccc(-c2nnc(SCC(=O)N3CCc4ccccc43)o2)cc1OC	none
c1ccc2c(c1)CCN2CCN1CCc2ccccc21	Cruzain noTriton 10µM
Cc1ccc(C)c(CN2C(=O)c3ccccc3S(=O)(=O)c3ccc(C(=O)OCC4CCCO4)cc32)c1 (configuration not stated)	none
Cc1cc(C)c(NC(=O)COC(=O)/C=C/c2cccc(C(F)(F)F)c2)c(C)c1	none
Cc1cccc(C(=O)N2CCc3cc(CNC(=O)c4cc5ccccc5[nH]4)ccc32)c1	Cruzain noTriton 32µM
Cc1ccc(CCNC(=O)c2cn(C)c3ccc(S(=O)(=O)N(C)C4CCCCC4)cc3c2=O)cc1	none
COc1ccc(NC(=O)CN2C(=O)C3(SCC(=O)N3c3cccc(OC)c3)c3ccccc32)cc1 (configuration not stated)	none
O=C(CN1CCCN(Cc2ccc(F)cc2)S1(=O)=O)NCc1ccccc1Cl	none
CCCNC(=O)CCSc1nc(-c2ccc3c(c2)OCO3)cc(C(F)(F)F)n1	none
COc1ccc2c(c1)C1=NN(/C(C)=C\C(C)=O)C(c3ccccc3)C1CC2 (configuration not stated)	Cruzain noTriton 25.1µM
Cc1ccc(Cn2cc(S(=O)(=O)c3ccc(C(C)C)cc3)c(=O)c3cc4c(cc32)OCO4)cc1	Cruzain noTriton 32µM
COc1ccc(C2C(C#N)=C(N)N3C(=C2C#N)Sc2ccccc23)cc1 (configuration not stated)	Cruzain noTriton 6.3µM
O=C(Cn1c(=O)n(Cc2ccco2)c(=O)c2c3c(sc21)CCCCC3)Nc1ccccc1	Cruzain inh Det 28.2µM, Cruzain noTriton inconclusive
CCC(=O)OC1C2CC3=C4CC(=O)OC(c5ccoc5)[C@]4(C)CCC3[C@@](C)(C2=O)C(CC(=O)OC)C1(C)C (some centres not stated)	none
O=C(Nc1ccc2c(c1)CCC2)c1cccc(S(=O)(=O)N2CCN(c3ccccc3)CC2)c1	Cruzain noTriton 25.1µM
N#CNC(=Nc1ccc(F)cc1)SCc1ccccc1	Cruzain noTriton 25µM
Cc1cc(-c2csc(N)n2)c(C)n1-c1ccc(Cl)c(Cl)c1	Cruzain noTriton 12.6µM
Cc1cc(NC(=O)c2ccc3c(c2)N(Cc2cccc(Cl)c2)C(=O)c2ccccc2S3(=O)=O)ccc1Br	Cruzain noTriton 3.16µM
CCOC(=O)c1sc2ncn(CC(=O)Nc3ccc(OCC)cc3)c(=O)c2c1C	none
Cc1ccc2c(c1)CCCN2C(=O)c1ccc2c(c1)OCO2	none
O=c1c2c3c(sc2n(CCN2CCCC2)c(=O)n1Cc1ccco1)CCCCC3	Cruzain noTriton inconclusive
CC(C)c1ccc(S(=O)(=O)c2cn(Cc3ccc(F)cc3)c3cc4c(cc3c2=O)OCO4)cc1	Cruzain noTriton inconclusive
CN(C)c1ccc(N=O)cc1	Cruzain inh Det 25.1µM, Cruzain noTriton 31.6µM
CC1Cc2ccccc2N1Cc1nc2scc(-c3cccs3)c2c(=O)[nH]1 (configuration not stated)	Cruzain noTriton 16µM
COc1ccccc1N1CCN(C(=O)c2oc3ccccc3c2N)CC1	none
NNc1nc(-c2ccccc2)cc(-c2ccccc2O)n1	Cruzain noTriton 15.8µM
Cc1ccc(C)c2nc(SCC(=O)NCc3cccs3)c(C#N)cc12	none
CC(C)c1ccc2[nH]c(O)c(N=NC(=O)c3cccc(S(=O)(=O)N4CCCCC4)c3)c2c1	Cruzain noTriton 25.1µM
Nc1cc(-c2nc3ncccc3o2)ccc1Cl	none
COc1ccc(NC(=O)CCCn2c(=O)c3cccn3c3cccnc32)cc1Cl	none
COc1ccc(C2=Nn3c(nnc3-c3ccccc3)SC2)cc1OC	none
CC1=NN(c2ccccc2)C(=O)/C1=C\c1cc(C)n(-c2ccccc2)c1C	Cruzain noTriton inconclusive
Cc1cccn2c(=O)c3cc(C(=O)N4CCN(C(=O)c5ccco5)CC4)n(C)c3nc12	none
CCOC(=O)/C=C/CCC/C=C/C(=O)c1ccccc1	none
O=C(Nc1ccc(Cl)cc1)Nc1ccc(N2CCCC2)c(S(=O)(=O)Nc2ccccc2Cl)c1	Cruzain noTriton inconclusive
Cc1ccc(-n2nc(C(=O)Nc3ccc(F)cc3Cl)c(=O)n(C)c2=O)cc1	none
COC(=O)c1ccc(NC(=S)NC(=O)c2cc(-c3ccccc3)nc3ccccc23)cc1	Cruzain noTriton 10µM
Cc1ccn2cc(-c3ccc(C)c(NS(=O)(=O)c4ccc(Cl)cc4)c3)nc2c1	Cruzain noTriton inconclusive
COc1ccc(-c2noc(-c3nnn(-c4ccc(C(C)C)cc4)c3C)n2)cc1OC	none
CCc1ccc(C(=O)c2cn(CC(=O)Nc3ccc4c(c3)OCO4)c3ccc(CC)cc3c2=O)cc1	none
O=C(Nc1ccc(F)c(F)c1)c1cc(S(=O)(=O)N2CCN(c3ccccn3)CC2)ccc1F	none
O=C1/C(=C/c2ccccc2)Nc2ccccc21	none
c1cn2cc(CSC3CCCCC3)nc2s1	none
COc1cccc(C(=O)Nc2c(C(=O)NC(C)(C)C)oc3ccccc23)c1	none
COc1ccc(-n2nc(C(=O)NCCc3ccc(Cl)cc3)c3c4ccccc4n(C)c3c2=O)cc1	none
COc1cccc(Nc2nc(-c3sc(NC(=O)c4ccco4)nc3C)cs2)c1	Cruzain noTriton inconclusive
C=CCn1c(C)cc(C(=O)CSc2nc3ccccc3[nH]2)c1C	none
COc1ccc(C2C(C#N)=C(N)Nc3nc4ccccc4n32)cc1 (configuration not stated)	Cruzain noTriton inconclusive
COc1cccc(Nc2c3c(nc4nncn24)CCC3)c1	none
O=C(NCc1cn2ccsc2n1)c1c(F)cccc1Cl	Cruzain noTriton 20µM
